Results published in the supplement of paper PMC11172423.

Key:
[1] = system: Falciformispora senegalensis CBS197.79; test: growth relative to untreated control; higher = less inhibition, active = 20 or less
Outline: (§1)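 Growth was expressed as metabolic activity relative to the untreated growth control, with both corrected using a blank of medium plus dye. Hyphal fragments of M. mycetomatis MM55 or F. senegalensis CBS197.79 were suspended to 68–72% transmission at 660 nm in colourless RPMI 1640 containing L-glutamine and MOPS. In 96-well plates they were exposed to compound at 100 or 25 µM for 7 days at 37 °C, and viability was read with MTS (2 h, 490 nm) or resazurin (600 nm).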

[2] = system: Madurella mycetomatis MM55; test: as above
Outline: as §1

Measured: growth

S=C(NCc1ccc2c(c1)OCO2)N1CCN(c2ncnc3c2oc2ccccc23)CC1
inactive: [1]; 25 µM 113% | [1]; 100 µM 106% | [2]; 25 µM 73.4% | [2]; 100 µM 77.9%

Cc1nc(NCc2ccc(F)cc2)nc(NCC(C)(C)C)c1C
active: [1]; 25 µM 15.9% | [1]; 100 µM 17.8% | [2]; 25 µM 6.77% | [2]; 100 µM 5.94%

COc1cccc(-c2ccc(NC(=O)C3=C(C(=O)O)CCC3)c(F)c2)c1
inactive: [1]; 25 µM 109% | [1]; 100 µM 105% | [2]; 25 µM 76.1% | [2]; 100 µM 91.5%

CC(C)Oc1cccc(-c2ccc3nc(Nc4ncccc4N(C)C)cn3c2)n1
inactive: [1]; 25 µM 88.2% | [1]; 100 µM 93.4% | [2]; 25 µM 124% | [2]; 100 µM 84.6%

CCSc1ccc2c(c1)N(CCCN1CCN(C)CC1)c1ccccc1S2
active: [1]; 25 µM 7.2% | [1]; 100 µM 11.7% | [2]; 25 µM 3.68% | [2]; 100 µM 3.76%

Cc1cnc2nc(NC3COc4ccccc43)nc(NC(C3CC3)C3CC3)c2c1 (stereo not given)
active: [2]; 25 µM 7.72% | [2]; 100 µM 8.15%
inactive: [1]; 25 µM 83.2% | [1]; 100 µM 33.4%

NC(=O)c1ncn([C@@H]2O[C@H](CO)[C@@H](O)[C@H]2O)n1
inactive: [1]; 25 µM 110% | [1]; 100 µM 102% | [2]; 25 µM 87.9% | [2]; 100 µM 87.6%

CC[C@H](C)[C@H]1O[C@]2(CC[C@@H]1C)C[C@@H]1C[C@@H](C/C=C(\C)[C@@H](O[C@H]3C[C@H](OC)[C@@H](O[C@H]4C[C@H](OC)[C@@H](O)[C@H](C)O4)[C@H](C)O3)[C@@H](C)/C=C/C=C3\CO[C@@H]4[C@H](O)C(C)=C[C@@H](C(=O)O1)[C@]34O)O2 [listing 1 of 2 here]
inactive: [1]; 25 µM 93.9% | [1]; 100 µM 106% | [2]; 25 µM 73.2% | [2]; 100 µM 83.5%

CCOc1ccc(C=C2NCCc3cc(OCC)c(OCC)cc32)cc1OCC
inactive: [1]; 25 µM 112% | [1]; 100 µM 106% | [2]; 25 µM 73.2% | [2]; 100 µM 48%

CC[C@H](C)[C@H]1O[C@]2(CC[C@@H]1C)C[C@@H]1C[C@@H](C/C=C(\C)[C@@H](O[C@H]3C[C@H](OC)[C@@H](O[C@H]4C[C@H](OC)[C@@H](O)[C@H](C)O4)[C@H](C)O3)[C@@H](C)/C=C/C=C3\CO[C@@H]4[C@H](O)C(C)=C[C@@H](C(=O)O1)[C@]34O)O2 [listing 2 of 2 here]
inactive: [1]; 25 µM 90.2% | [1]; 100 µM 91.2% | [2]; 25 µM 95.8% | [2]; 100 µM 112%

N#Cc1c(N)nc(NC2CC2)nc1N
inactive: [1]; 25 µM 99.7% | [1]; 100 µM 92.9% | [2]; 25 µM 91.3% | [2]; 100 µM 95.4%

Cc1ccc(-c2c3c(nc4sc(C(=O)Nc5ccc(F)cc5)c(N)c24)CCC3)cc1
inactive: [1]; 25 µM 81.3% | [1]; 100 µM 89.6% | [2]; 25 µM 110% | [2]; 100 µM 122%

O=C(Nc1ccc([N+](=O)[O-])cc1Cl)c1cc(Cl)ccc1O
active: [1]; 25 µM 0% | [1]; 100 µM 0% | [2]; 25 µM 4.63% | [2]; 100 µM 4.72%

Cc1nc(NC2(c3ccc(C#N)cc3)CC2)nc(NCC2COC2)c1C
inactive: [1]; 25 µM 97.1% | [1]; 100 µM 96.2% | [2]; 25 µM 87.8% | [2]; 100 µM 22.3%

CC(C)N1CCN(c2ccc(OC[C@H]3CO[C@](Cn4cncn4)(c4ccc(Cl)cc4Cl)O3)cc2)CC1
inactive: [1]; 25 µM 20.1%
active: [1]; 100 µM 7.6% | [2]; 25 µM 3.57% | [2]; 100 µM 2.95%

O=C(NC1CCN(CCOc2ccc(Cl)cc2)CC1)c1c[nH]c2ccncc2c1=O
inactive: [1]; 25 µM 73.5% | [1]; 100 µM 84.8% | [2]; 25 µM 90.2% | [2]; 100 µM 102%

FC(F)(F)CNc1ncc2nc(Nc3cc(Cl)cc(Cl)c3)n(C3CCNCC3)c2n1
inactive: [1]; 25 µM 104% | [1]; 100 µM 107% | [2]; 25 µM 70.4%
active: [2]; 100 µM 4.54%

O[C@@H](CNC[C@H](O)[C@H]1CCc2cc(F)ccc2O1)[C@@H]1CCc2cc(F)ccc2O1
active: [1]; 25 µM 5.42% | [1]; 100 µM 12.3% | [2]; 25 µM 5.79% | [2]; 100 µM 3.82%

O=C(NCc1ccco1)c1ccc2[nH]c(COc3ccc(C45CC6CC(CC(C6)C4)C5)cc3)nc2c1
inactive: [1]; 25 µM 97.5% | [1]; 100 µM 84.5% | [2]; 25 µM 87.5% | [2]; 100 µM 168%

COc1c(C)c2c(c(O)c1C/C=C(\C)CCC(=O)O)C(=O)OC2
inactive: [1]; 25 µM 102% | [1]; 100 µM 107% | [2]; 25 µM 88% | [2]; 100 µM 94.6%

N#Cc1cccc(C(=O)NC2CCN(c3ccnc(Nc4ccc(F)cc4)n3)C2)c1 (stereo not given)
inactive: [1]; 25 µM 89.5% | [1]; 100 µM 88.1% | [2]; 25 µM 84.1% | [2]; 100 µM 85.8%

CCCCN(CCCC)CC(O)c1cc(Cl)cc2c1-c1ccc(Cl)cc1/C2=C/c1ccc(Cl)cc1 (stereo not given)
inactive: [1]; 25 µM 98.7% | [1]; 100 µM 96.3% | [2]; 25 µM 107% | [2]; 100 µM 87.9%

C/C=C/C[C@@H](C)[C@@H](O)[C@H]1C(=O)N[C@@H](CC)C(=O)N(C)CC(=O)N(C)[C@@H](CC(C)C)C(=O)N[C@@H](C(C)C)C(=O)N(C)[C@@H](CC(C)C)C(=O)N[C@@H](C)C(=O)N[C@H](C)C(=O)N(C)[C@H](CC(C)C)C(=O)N(C)[C@@H](CC(C)C)C(=O)N(C)[C@@H](C(C)C)C(=O)N1C
inactive: [1]; 25 µM 113% | [1]; 100 µM 94.5% | [2]; 25 µM 79% | [2]; 100 µM 68.9%

Cc1cccc2c1N(C(=O)c1cc(Br)nn1-c1ncccc1Cl)CN(C(C)C)C2=O
inactive: [1]; 25 µM 94% | [1]; 100 µM 93.3% | [2]; 25 µM 91.9% | [2]; 100 µM 153%

CC(C)Nc1ncc2nc(Nc3cc(Cl)cc(C(F)(F)F)c3)n(C3CCNCC3)c2n1
active: [2]; 100 µM 4.67%
inactive: [1]; 25 µM 90.2% | [1]; 100 µM 69.2% | [2]; 25 µM 118%

Clc1cccc2cnsc12
inactive: [1]; 25 µM 96.1% | [1]; 100 µM 86.1% | [2]; 25 µM 125% | [2]; 100 µM 68.5%

N#Cc1ccc(C/C(=N/NC(=O)Nc2ccc(OC(F)(F)F)cc2)c2cccc(C(F)(F)F)c2)cc1
inactive: [1]; 25 µM 97% | [1]; 100 µM 96.1% | [2]; 25 µM 98.2% | [2]; 100 µM 91.3%

CC(C)Nc1ncc2nc(Nc3cc(C(F)(F)F)cc(C(F)(F)F)c3)n(C3CCNCC3)c2n1
inactive: [1]; 25 µM 104% | [1]; 100 µM 107% | [2]; 25 µM 104% | [2]; 100 µM 64.5%

CCC(C)(C)n1nnnc1C(c1cc2ccc(C)cc2[nH]c1=O)N1CCN(c2ccccc2)CC1 (stereo not given)
inactive: [1]; 25 µM 86% | [1]; 100 µM 84.3% | [2]; 25 µM 76.6% | [2]; 100 µM 91.7%

NC1(c2ccc(-c3nc4ccn5c(O)nnc5c4cc3-c3ccccc3)cc2)CCC1
inactive: [1]; 25 µM 104% | [2]; 25 µM 79.3%
active: [1]; 100 µM 14% | [2]; 100 µM 3.13%

Cc1c2c(n3c(nc4ccccc43)c1C#N)N(CCN(C)C)CC2
inactive: [1]; 25 µM 64.5% | [1]; 100 µM 88.2% | [2]; 25 µM 101% | [2]; 100 µM 43.7%

CC[C@H](C)[C@@H]1NC(=O)c2csc(n2)[C@H]([C@@H](C)CC)NC(=O)c2csc(n2)CNC(=O)c2nc1oc2C
inactive: [1]; 25 µM 83.8% | [1]; 100 µM 100% | [2]; 25 µM 64.4% | [2]; 100 µM 44.8%

Cc1nn(-c2cccc(Cl)c2)c2c1C(C(=O)c1ccc3c(c1)OCO3)CC(=O)N2 (stereo not given)
inactive: [1]; 25 µM 87.3% | [1]; 100 µM 91.7% | [2]; 25 µM 68.8% | [2]; 100 µM 88.3%

CC1(O)CN(C(=O)c2cccc(NC(=O)c3ccc(Nc4ccccn4)cc3)c2)C1
inactive: [1]; 25 µM 106% | [1]; 100 µM 107% | [2]; 25 µM 55.8% | [2]; 100 µM 141%

C[C@H](NC(=O)c1cc2ccc(Cl)cc2n1C)c1ccccc1
inactive: [1]; 25 µM 93.6% | [1]; 100 µM 81.7% | [2]; 25 µM 99.6% | [2]; 100 µM 81.1%

CCOC(=O)c1c(CSc2ccccc2)n(C)c2cc(Br)c(O)c(CN(C)C)c12
inactive: [1]; 25 µM 103% | [1]; 100 µM 97.8% | [2]; 25 µM 98.5% | [2]; 100 µM 75.4%

N=C(N)Nc1ccc(C(=O)Oc2ccc3cc(C(=N)N)ccc3c2)cc1
inactive: [1]; 25 µM 107% | [1]; 100 µM 66.5% | [2]; 25 µM 79.9% | [2]; 100 µM 72.3%

CC(C)Nc1ncc2nc(Nc3cc(F)cc(Cl)c3)n(C3CCNCC3)c2n1
inactive: [1]; 25 µM 101% | [1]; 100 µM 99.6% | [2]; 25 µM 91.1% | [2]; 100 µM 94.2%

Cc1cc(Nc2cc(N)ncn2)c(=O)n2c1C(=O)NC21CCCCC1
inactive: [1]; 25 µM 111% | [1]; 100 µM 107% | [2]; 25 µM 85.9% | [2]; 100 µM 84.7%

O=C(Nc1cccc(Cl)c1)c1ccnc(N2CCC(N3CCCC3)CC2)c1
active: [2]; 100 µM 5.81%
inactive: [1]; 25 µM 95.5% | [1]; 100 µM 28.1% | [2]; 25 µM 73.7%

O=C(c1ccc(Nc2nccc(-c3cc(Cl)cc(C(F)(F)F)c3)n2)cc1)N1CC(O)C1
inactive: [1]; 25 µM 88.9% | [1]; 100 µM 93.2% | [2]; 25 µM 110% | [2]; 100 µM 85.6%

O=C(NC(CCO)C1CCCCC1)c1cc2ccc(C(F)(F)F)cc2[nH]1 (stereo not given)
inactive: [1]; 25 µM 79.2% | [1]; 100 µM 100% | [2]; 25 µM 101% | [2]; 100 µM 85.3%

O=C(OI(OC(=O)C(F)(F)F)c1ccccc1)C(F)(F)F
inactive: [1]; 25 µM 97.9% | [1]; 100 µM 93% | [2]; 25 µM 89.9% | [2]; 100 µM 182%

OC(Cn1cncn1)(Cn1cncn1)c1ccc(F)cc1F
active: [2]; 100 µM 4.95%
inactive: [1]; 25 µM 106% | [1]; 100 µM 105% | [2]; 25 µM 76%

N#C/C(C(=O)c1ccccc1Cl)=C1\NC(c2ccccc2)=CS1
inactive: [1]; 25 µM 90.5% | [1]; 100 µM 100% | [2]; 25 µM 79.7% | [2]; 100 µM 45.4%
